In PubChem BioAssay (NCATS):
Records with an inconclusive call do not appear. Calls of active or inactive are those of the source. The call rests on the fitted dose curve; in most records, active means well fitted curve in the direction sought with a large enough effect; inconclusive means small, poorly fitted or top-dose-only effect, or another doubt; inactive means no such curve, though single readings can be large; an effect the other way counts as inactive or inconclusive. Numbered stars: 1 amine (or outer) side, 2 acyl side, 3 side chain; on linkers, the order of the positions; unused ones are H or OH. Bridge positions count the residues as written; N and C are the ends. Square brackets hold non-standard residues; d marks the D form. Peptide text beside a SMILES is read from it. I, II: the chains in the order shown. Actinocin(9to1) = Cc1c2oc3c(C)ccc(C(=O)[*:1])c3nc-2c(C(=O)[*:2])c(N)c1=O; NMeV = CN[C@H](C(=O)O)C(C)C; Sar = CNCC(=O)O

Key:
[1] = molecular target: Guanine nucleotide-binding protein G(i) subunit alpha-1 (Homo sapiens) (UniProt P63096); assay: qHTS Assay for Inhibitors of RGS12 GoLoco Motif Activity (Green Fluorophore) (AID 879);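 further: negative values mean loss of peptide binding seen as reduced polarization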
Outline: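 A drop in FITC polarization marked displacement of the FITC-tagged RGS12 GoLoco peptide (10 nM) from Gαi1 (50 nM). Compounds were incubated 10 min at room temperature in Tris pH 7.5 buffer containing 150 mM NaCl, 0.1 mM GDP and 0.05% NP40; unlabeled peptide titration served as control.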

[2] = molecular target: Cytochrome P450 2D6 (Homo sapiens) (UniProt P10635); assay: qHTS Assay for Inhibitors and Substrates of Cytochrome P450 2D6 (AID 891); further: nearly all actives have a fitted effect of over 60% in size; further: potency means the concentration at half of the fitted maximal effect
Outline: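 Luminescent read-out of luciferin formed by 5 nM human CYP2D6 demethylating 30 uM Luciferin-ME EGE (Km level) over 60 min at room temperature after NADPH regeneration addition. Data normalized to full inhibition by 1.43 uM quinidine.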

[3] = molecular target: Cytochrome P450 2C19 (Homo sapiens) (UniProt P33261); assay: qHTS Assay for Inhibitors and Substrates of Cytochrome P450 2C19 (AID 899); further: nearly all actives have a fitted effect of over 60% in size
Outline: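 Luminescence readout of luciferin formed from 10uM Luciferin-H EGE (KM level) by 5 nM CYP2C19 in 50mM KPO4. 60 min NADPH-driven reaction at 37C after 10 min compound preincubation; data scaled to 57uM ketoconazole inhibition.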

[4] = qHTS Assay for Identification of Small Molecule Agonists for Thrombopoietin (TPO) Signaling Pathway (AID 917)
Outline: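 Cell-based luciferase reporter screen. Mouse Ba/F3 line stably expressing human TPO receptor; IL-3 removed overnight before plating. Co-treatment with compound and EC50 TPO (26 pM), 24 hrs at 37 C, then luminescence.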

[5] = molecular target: Muscarinic acetylcholine receptor M1 (Rattus norvegicus) (UniProt P08482); assay: qHTS Assay for Antagonists of Acetylcholine Muscarinic M1 Receptor: Kinetic Measurement of Intracellular Calcium Response (AID 943);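 further: Fluo-4 calcium signal as peak divided by basal fluorescence over 4 min; series mostly up to about 35 µM; nearly all actives have a fitted effect of over 75% in size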
Outline: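 Antagonism measured as reduction of carbachol-evoked (EC80, 100 nM final) calcium flux in rat M1-CHO cells after 10 min compound exposure. Fluo-4 signal read kinetically; ratio of maximal to basal fluorescence.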

[6] = Cellular Toxicity (caspase-3) H-4-II-E (AID 663); details: Potency: caspase-3 activation; further: potency means the concentration at half of the fitted maximal effect;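 on caspase-3 activation: cells exposed to compound for 16 hr before readout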
Outline: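 Caspase 3/7 activation measured by luminescent aminoluciferin substrate cleavage after 16 hr compound treatment of H-4-II-E cells in complete medium. Increase normalized between DMSO (basal) and 100 uM tamoxifen (100%); Hill-equation AC50 from concentration-response.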

[7] = Cellular Toxicity (caspase-3) Hek293 (AID 664);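 further: cells exposed to compound for 16 h at 37 °C before readout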
Outline: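 Concentration-response qHTS: caspase 3/7 activation measured by luminescent aminoluciferin substrate cleavage after 16 h compound exposure of Hek 293 cells. AC50 from Hill equation, with DMSO as basal and 100 uM tamoxifen as 100%.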

[8] = Cellular Toxicity (caspase-3) N2a (AID 665); details: Potency: caspase-3 activation;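 further: compound exposure lasted 16 h at 37 °C before readout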; further: potency means the concentration at half of the fitted maximal effect
Outline: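 Caspase-3/7 activation measured as luminescence from Caspase-Glo reagent (1 h, room temperature) after 16 h compound exposure of mouse N2a cells. AC50 values from Hill-equation concentration-response, scaled between DMSO and 10 uM staurosporine.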

[9] = Cellular Toxicity (caspase-3) NIH 3T3 (AID 666);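 further: caspase signal read after 16 h compound exposure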; further: potency means the concentration at half of the fitted maximal effect
Outline: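 Caspase-Glo 3/7 luminescence reported caspase activation in 1000 NIH 3T3 cells/well after 16 h compound exposure at 37 C. DMSO set basal and 100 uM tamoxifen set 100% stimulation; concentration-response modeled with the Hill equation for AC50.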

[10] = molecular target: Cytochrome P450 3A4 (Homo sapiens) (UniProt P08684); assay: qHTS Assay for Activators of Cytochrome P450 3A4 (AID 885); further: nearly all actives have a fitted effect of over 65% in size
Outline: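 CYP3A4 activity: Luciferin-PPXE O-dealkylation, 25uM substrate, 200mM KPO4, RT throughout. Read-out is luciferase luminescence; higher values reflect activation.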

[11] = molecular target: Cytochrome P450 2C9 (Homo sapiens) (UniProt P11712); assay: qHTS Assay for Inhibitors and Substrates of Cytochrome P450 2C9 (AID 883); further: nearly all actives have a fitted effect of over 60% in size
Outline: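 Luminescent read-out of deoxyluciferin hydroxylation, normalized to 57uM sulphaphenazole (AC100). Reaction: 10nM enzyme, 100uM Luciferin-H (equal to KM), 25mM KPO4, 10 min compound preincubation, then 60 min with NADPH regeneration, both at 37C.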

[12] = molecular target: Muscarinic acetylcholine receptor M1 (Rattus norvegicus) (UniProt P08482); assay: qHTS Assay for Antagonists of Acetylcholine Muscarinic M1 Receptor: Measurement of IP-One Response (AID 944); further: nearly all actives have a fitted effect of over 75% in size; further: potency means the concentration at half of the fitted maximal effect
Outline: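 IP1 accumulation measured via TR-FRET between d2-IP1 and Eu-cryptate anti-IP1 antibody after carbachol (200 nM, EC80) stimulation for 30 min; rat M1-transfected CHO cells received compound 10 min before agonist.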

[13] = Cellular Toxicity (caspase-3) Renal Proximal Tubule (AID 667);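 further: cells exposed to compound for 16 hours at 37 °C before detection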
Outline: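 AC50 derived by standard Hill fit of concentration-response data, normalized between DMSO basal and 10 uM staurosporine as 100% stimulation. Cells: primary rat kidney proximal tubule, 16 h treatment at 37 °C.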

[14] = Confirmation and Secondary Assay for Modulators of Hemoglobin Beta Chain Splicing at IVS2 654 locus (AID 910);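 further: HeLa cells stably carrying EGFP split by mutant beta-globin IVS2-654 intron; per-well total GFP intensity by laser scanning cytometry after 2-day treatment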
Outline: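 Readout: per-well total peak green fluorescence (488 nm ex, 500–520 nm em) from objects 5–250 µm, reflecting correct splicing of an EGFP-654 reporter. Compounds were applied for 2 days at 37 °C to overnight-plated HeLa EGFP-654 cells; controls were DMSO and 500 nM IVS2-654 PNA.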

[15] = Cell Viability - LYMP2-001 (AID 921);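 further: cells exposed to compound for 24 h at 37 °C; nearly all actives have a fitted effect of over 70% in size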; further: potency means the concentration at half of the fitted maximal effect
Outline: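 Steps: seed 2500 lymphoblastoid cells/well; 5 hr, 37 C; add compound; 24 hr, 37 C; CellTiter-Glo reagent, 30 min room temperature; read luminescence. Concentration-response modeled by Hill equation for AC50.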

[16] = Confirmation and Secondary Assay for Modulators of Hemoglobin Beta Chain Splicing at IVS2 705 locus (AID 930);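 further: HeLa cells stably expressing the EGFP-705 splicing reporter; GFP fluorescence per well restored by corrected splicing of the IVS2-705 intron in EGFP; series mostly up to about 46 µM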
Outline: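 HeLa EGFP-705 reporter; 500 cells/well, o/n 37C 5% CO2; cpd 2 d; 488 ex/500-520 em laser scan; total peak GFP intensity/well. Ref: 500 nM […] antisense PNA.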

Measured: Potency

Cytochrome P450 2C9 (Homo sapiens), sequence (P11712 whole entry, looked up): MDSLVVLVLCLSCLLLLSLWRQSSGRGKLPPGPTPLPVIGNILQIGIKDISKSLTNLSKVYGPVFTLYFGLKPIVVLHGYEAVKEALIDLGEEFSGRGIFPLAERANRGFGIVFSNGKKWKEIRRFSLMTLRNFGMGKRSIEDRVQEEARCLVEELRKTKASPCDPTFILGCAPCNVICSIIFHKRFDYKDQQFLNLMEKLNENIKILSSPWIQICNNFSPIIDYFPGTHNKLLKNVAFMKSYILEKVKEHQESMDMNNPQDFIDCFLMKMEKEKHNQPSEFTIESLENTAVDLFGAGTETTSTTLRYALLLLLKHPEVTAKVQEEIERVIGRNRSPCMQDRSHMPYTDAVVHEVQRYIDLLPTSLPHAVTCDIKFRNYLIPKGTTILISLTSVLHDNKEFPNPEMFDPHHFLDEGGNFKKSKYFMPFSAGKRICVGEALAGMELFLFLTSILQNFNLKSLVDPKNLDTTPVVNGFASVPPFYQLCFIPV
Cytochrome P450 2D6 (Homo sapiens), sequence (P10635 whole entry, looked up): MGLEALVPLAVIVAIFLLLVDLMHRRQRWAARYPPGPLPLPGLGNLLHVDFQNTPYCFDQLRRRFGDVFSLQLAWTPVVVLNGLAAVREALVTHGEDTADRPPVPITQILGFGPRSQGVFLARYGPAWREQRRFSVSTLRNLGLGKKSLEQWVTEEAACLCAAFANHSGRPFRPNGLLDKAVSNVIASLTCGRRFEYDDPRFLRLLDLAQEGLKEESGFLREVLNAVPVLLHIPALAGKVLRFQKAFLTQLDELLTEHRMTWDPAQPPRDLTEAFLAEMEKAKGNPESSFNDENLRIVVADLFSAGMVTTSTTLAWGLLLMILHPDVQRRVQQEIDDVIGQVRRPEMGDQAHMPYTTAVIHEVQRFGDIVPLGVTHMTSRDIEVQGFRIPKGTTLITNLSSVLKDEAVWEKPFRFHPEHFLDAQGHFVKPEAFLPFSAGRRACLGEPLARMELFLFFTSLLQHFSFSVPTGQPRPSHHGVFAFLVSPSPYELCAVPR
Cytochrome P450 3A4 (Homo sapiens), sequence (P08684 whole entry, looked up): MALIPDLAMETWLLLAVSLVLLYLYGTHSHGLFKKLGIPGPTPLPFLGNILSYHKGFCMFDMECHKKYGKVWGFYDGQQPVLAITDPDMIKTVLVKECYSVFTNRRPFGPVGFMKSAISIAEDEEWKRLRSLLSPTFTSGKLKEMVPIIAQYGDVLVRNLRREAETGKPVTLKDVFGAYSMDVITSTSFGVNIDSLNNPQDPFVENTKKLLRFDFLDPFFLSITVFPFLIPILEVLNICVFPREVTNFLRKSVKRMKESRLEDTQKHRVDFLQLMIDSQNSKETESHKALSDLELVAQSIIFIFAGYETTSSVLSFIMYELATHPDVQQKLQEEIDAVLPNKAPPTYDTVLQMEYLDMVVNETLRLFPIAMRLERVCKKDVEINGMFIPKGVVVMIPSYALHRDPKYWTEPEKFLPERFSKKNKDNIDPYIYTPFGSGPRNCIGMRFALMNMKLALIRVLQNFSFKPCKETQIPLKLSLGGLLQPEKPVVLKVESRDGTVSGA
Guanine nucleotide-binding protein G(i) subunit alpha-1 (Homo sapiens), sequence (P63096 whole entry, looked up): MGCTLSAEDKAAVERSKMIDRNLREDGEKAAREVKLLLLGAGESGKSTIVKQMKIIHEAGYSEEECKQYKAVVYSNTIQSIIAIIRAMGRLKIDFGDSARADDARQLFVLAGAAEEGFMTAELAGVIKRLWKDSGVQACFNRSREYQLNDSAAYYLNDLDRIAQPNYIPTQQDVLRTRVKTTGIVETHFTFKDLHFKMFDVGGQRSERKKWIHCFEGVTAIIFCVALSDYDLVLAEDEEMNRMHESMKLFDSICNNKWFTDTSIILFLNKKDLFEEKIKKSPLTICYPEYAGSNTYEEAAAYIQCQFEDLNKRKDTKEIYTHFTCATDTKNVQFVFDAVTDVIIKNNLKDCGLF
Muscarinic acetylcholine receptor M1 (Rattus norvegicus), sequence (P08482 whole entry, looked up): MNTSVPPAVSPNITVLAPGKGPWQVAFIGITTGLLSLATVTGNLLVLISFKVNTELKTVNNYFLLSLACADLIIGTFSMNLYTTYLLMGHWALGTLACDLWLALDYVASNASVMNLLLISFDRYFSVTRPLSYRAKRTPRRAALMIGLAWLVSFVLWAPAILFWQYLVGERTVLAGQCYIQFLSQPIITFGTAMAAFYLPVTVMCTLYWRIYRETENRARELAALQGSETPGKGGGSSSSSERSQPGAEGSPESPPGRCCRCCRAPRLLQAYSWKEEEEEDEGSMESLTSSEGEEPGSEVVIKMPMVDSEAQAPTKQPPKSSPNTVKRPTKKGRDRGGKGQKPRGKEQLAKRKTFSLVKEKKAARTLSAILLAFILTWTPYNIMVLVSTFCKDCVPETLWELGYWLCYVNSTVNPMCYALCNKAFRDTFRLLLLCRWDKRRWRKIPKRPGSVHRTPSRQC
Cytochrome P450 2C19 (Homo sapiens), sequence (P33261 whole entry, looked up): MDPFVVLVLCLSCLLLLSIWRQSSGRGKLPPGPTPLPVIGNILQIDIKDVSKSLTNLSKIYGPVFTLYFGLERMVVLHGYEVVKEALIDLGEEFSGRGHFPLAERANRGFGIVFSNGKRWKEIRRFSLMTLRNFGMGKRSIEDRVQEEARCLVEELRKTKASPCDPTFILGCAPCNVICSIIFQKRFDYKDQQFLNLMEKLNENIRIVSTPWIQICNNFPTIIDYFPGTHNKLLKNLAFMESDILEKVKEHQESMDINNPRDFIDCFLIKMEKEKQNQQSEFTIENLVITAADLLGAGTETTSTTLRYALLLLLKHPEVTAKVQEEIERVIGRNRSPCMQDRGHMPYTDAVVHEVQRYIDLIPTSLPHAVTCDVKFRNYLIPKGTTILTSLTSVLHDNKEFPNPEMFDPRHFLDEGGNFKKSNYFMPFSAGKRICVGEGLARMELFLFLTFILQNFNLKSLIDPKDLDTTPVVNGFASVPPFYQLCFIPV

COc1cc(-c2ccc(=O)[nH]n2)ccc1OC(F)F
inactive: [1] | [2] | [3] | [4] | [5]

Cc1c2oc3c(C)ccc(C(=O)N[C@@H]4C(=O)N[C@H](C(C)C)C(=O)N5CCC[C@H]5C(=O)N(C)CC(=O)N(C)[C@@H](C(C)C)C(=O)O[C@@H]4C)c3nc-2c(C(=O)N[C@@H]2C(=O)N[C@H](C(C)C)C(=O)N3CCC[C@H]3C(=O)N(C)CC(=O)N(C)[C@@H](C(C)C)C(=O)O[C@@H]2C)c(N)c1=O (I: T[dV]P[Sar][NMeV] / II: T[dV]P[Sar][NMeV]; ester I:1-I:C, II:1-II:C; linker I:N-II:N via Actinocin(9to1))
inactive: [7] | [10]
active: [6] 0.126 µM | [8] 0.00794 µM | [9] 0.0251 µM

CCCn1c(=O)[nH]c(=O)c2[nH]cnc21
inactive: [1] | [11] | [2] | [3] | [4]

COc1cc(NS(C)(=O)=O)ccc1Nc1c2ccccc2nc2ccccc12
inactive: [1] | [11] | [10]
active: [12] 10 µM

CC(=O)Oc1ccc(C(c2ccc(OC(C)=O)cc2)c2ccccn2)cc1
inactive: [6] | [7] | [8] | [9] | [13] | [10] | [14] | [15]

Oc1c(Cl)cc(Cl)cc1Sc1cc(Cl)cc(Cl)c1O
inactive: [6] | [8] | [9] | [13] | [10] | [14] | [16]
active: [15] 39.8 µM

C[N+]1(CCCCC[N+]2(C)CCCC2)CCCC1
inactive: [1] | [14] | [4] | [16] | [5] | [12]

O=C(O)CCCCC(=O)O
inactive: [6] | [7] | [8] | [9] | [13] | [15]

CC(=O)O[C@]1(C(C)=O)CC[C@H]2[C@@H]3C[C@H](C)C4=CC(=O)CC[C@]4(C)[C@H]3CC[C@@]21C
active: [15] 31.6 µM
inactive: [6] | [8] | [9] | [13] | [10]

COC1=CC(=O)C[C@@H](C)[C@]12Oc1c(Cl)c(OC)cc(OC)c1C2=O
inactive: [6] | [7] | [8] | [9] | [13] | [14] | [15]

COc1ccc(CCN2CCC(Nc3nc4ccccc4n3Cc3ccc(F)cc3)CC2)cc1
active: [2] 7.94 µM
inactive: [11] | [10] | [14]

CC(Cc1cccc(C(F)(F)F)c1)NCCOC(=O)c1ccccc1 (stereo not drawn)
inactive: [10] | [14]

CCOC(=O)n1ccn(C)c1=S
inactive: [14]

CN(C(=O)CN(CCO)CC(=O)N(C)C(C)(C)Cc1ccccc1)C(C)(C)Cc1ccccc1
active: [2] 3.16 µM
inactive: [10] | [14] | [16]

CN1CCC[C@@H]1c1cccnc1
inactive: [1] | [4]
